Test results: PubChem BioAssay (NCATS)
Records with an inconclusive call do not appear. Entries that show only a call come without a potency. Active and inactive are the calls of the source. Unless noted, calls come from the whole dose curve; as a rule, active = well fitted curve in the direction sought with a large enough effect; inconclusive = small, poorly fitted or top-dose-only effect, or another doubt; inactive = no such curve, though single readings can be large; an effect the other way counts as inactive or inconclusive.

How the values were obtained:
[1] = Primary qHTS for inhibitors of nuclear receptor binding SET domain protein 2 (NSD2) in an isogenic RCH-ACV NSD2 p.E1099K mutant (9B) (AID 1645876); conditions: RCH-ACV NSD2 E1099K (9B) viability, CellTiter-Glo, 72 h; series mostly up to 44.9 µM; note: nearly all actives have a fitted effect of over 70% in size; note: potency is the fitted concentration of half-maximal effect
[2] = Primary qHTS for inhibitors of nuclear receptor binding SET domain protein 2 (NSD2) in an RCH-ACV wild type WT cells (2C) (AID 1645877); conditions: RCH-ACV (leukaemia line) NSD2 WT (2C) viability, CellTiter-Glo, 72 h; series mostly up to 44.9 µM; note: nearly all actives have a fitted effect of over 70% in size; note: potency is the fitted concentration of half-maximal effect
[3] = molecular target: Cytochrome P450 2C9 (Homo sapiens) (UniProt P11712); assay: Cytochrome P450 family 2 subfamily C member 9 (CYP2C9) small molecule antagonists: luciferase biochemical (cell-free) qHTS assay (AID 1645842; active = well fitted curve in the direction sought with a large enough effect in the repeat runs; an effect the other way counts as inactive or inconclusive; note: nearly all actives have a fitted effect of over 55% in size; note: potency is the fitted concentration of half-maximal effect); conditions: P450-Glo CYP2C9 enzyme assay, luciferin luminescence; series mostly up to 57.4 µM
Cytochrome P450 2C9 (Homo sapiens), sequence (P11712 whole entry, looked up): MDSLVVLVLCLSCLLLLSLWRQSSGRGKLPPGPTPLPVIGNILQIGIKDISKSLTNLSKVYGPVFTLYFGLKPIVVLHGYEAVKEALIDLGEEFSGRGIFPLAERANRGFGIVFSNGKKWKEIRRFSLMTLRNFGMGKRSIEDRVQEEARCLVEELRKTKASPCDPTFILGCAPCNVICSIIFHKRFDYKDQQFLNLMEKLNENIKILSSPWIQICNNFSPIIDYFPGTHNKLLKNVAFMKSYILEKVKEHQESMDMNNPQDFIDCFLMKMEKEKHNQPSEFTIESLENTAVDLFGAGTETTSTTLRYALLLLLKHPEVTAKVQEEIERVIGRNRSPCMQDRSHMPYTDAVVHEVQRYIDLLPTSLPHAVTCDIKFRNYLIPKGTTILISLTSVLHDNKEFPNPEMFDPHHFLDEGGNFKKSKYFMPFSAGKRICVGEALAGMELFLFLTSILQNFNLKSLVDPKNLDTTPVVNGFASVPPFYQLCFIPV
How it was run: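 P450-Glo CYP2C9 system: proluciferin substrate with enzyme in mix containing 0.4% BSA, 10 min at room temperature, then NADPH regeneration solution added and incubated 1 h at 37C. Detection reagent stopped reaction; luminescence read after 20 min as RLU.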

[4] = molecular target: Rap guanine nucleotide exchange factor 3 (Homo sapiens) (UniProt O95398); assay: Confirmatory qHTS for agonist of cAMP-regulated guanine nucleotide exchange factor 3 (EPAC1) (AID 1645881); conditions: EPAC1 Rap1B BODIPY-GDP exchange fluorescence, 100% = cAMP control response; series mostly up to 154 µM;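 note: EPAC1 catalysed release of BODIPY-GDP from Rap1B seen as fluorescence loss; nearly all actives have a fitted effect of over 75% in size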
Rap guanine nucleotide exchange factor 3 (Homo sapiens), sequence (O95398 whole entry, looked up): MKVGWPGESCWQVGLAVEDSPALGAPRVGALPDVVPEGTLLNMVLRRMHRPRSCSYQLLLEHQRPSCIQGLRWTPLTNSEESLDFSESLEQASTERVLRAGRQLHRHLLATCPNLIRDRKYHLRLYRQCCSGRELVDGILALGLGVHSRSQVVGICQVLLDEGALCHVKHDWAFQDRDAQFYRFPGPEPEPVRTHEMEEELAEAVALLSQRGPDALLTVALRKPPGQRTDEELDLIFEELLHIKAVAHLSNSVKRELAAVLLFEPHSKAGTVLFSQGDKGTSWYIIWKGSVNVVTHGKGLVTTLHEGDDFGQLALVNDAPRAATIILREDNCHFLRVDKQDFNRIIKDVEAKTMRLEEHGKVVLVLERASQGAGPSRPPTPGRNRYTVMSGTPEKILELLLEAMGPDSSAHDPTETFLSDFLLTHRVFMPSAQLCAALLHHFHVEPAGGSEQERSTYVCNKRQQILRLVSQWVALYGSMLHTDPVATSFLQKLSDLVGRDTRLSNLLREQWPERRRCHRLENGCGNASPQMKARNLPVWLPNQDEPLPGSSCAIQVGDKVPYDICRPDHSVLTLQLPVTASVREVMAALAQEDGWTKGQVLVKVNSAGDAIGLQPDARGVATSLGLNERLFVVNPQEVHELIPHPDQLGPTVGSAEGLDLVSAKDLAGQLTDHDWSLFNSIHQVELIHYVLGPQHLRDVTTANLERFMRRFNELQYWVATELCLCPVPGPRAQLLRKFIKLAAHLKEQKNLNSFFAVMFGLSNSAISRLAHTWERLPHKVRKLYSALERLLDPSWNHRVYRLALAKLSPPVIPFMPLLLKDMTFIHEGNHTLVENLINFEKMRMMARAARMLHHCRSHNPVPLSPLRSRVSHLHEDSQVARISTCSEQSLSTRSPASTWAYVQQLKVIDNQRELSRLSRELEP

[5] = molecular target: Rap guanine nucleotide exchange factor 4 (Homo sapiens) (UniProt Q8WZA2); assay: Confirmatory qHTS for agonist of cAMP-regulated guanine nucleotide exchange factor 4 (EPAC2) (AID 1645884); conditions: EPAC2 GEF activity, Rap1B-BODIPY-GDP fluorescence, percent relative to cAMP agonist control; series mostly up to 154 µM;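 note: nucleotide exchange releases bodipy-GDP from Rap1 and this lowers its fluorescence; nearly all actives have a fitted effect of over 65% in size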
Rap guanine nucleotide exchange factor 4 (Homo sapiens), sequence (Q8WZA2 whole entry, looked up): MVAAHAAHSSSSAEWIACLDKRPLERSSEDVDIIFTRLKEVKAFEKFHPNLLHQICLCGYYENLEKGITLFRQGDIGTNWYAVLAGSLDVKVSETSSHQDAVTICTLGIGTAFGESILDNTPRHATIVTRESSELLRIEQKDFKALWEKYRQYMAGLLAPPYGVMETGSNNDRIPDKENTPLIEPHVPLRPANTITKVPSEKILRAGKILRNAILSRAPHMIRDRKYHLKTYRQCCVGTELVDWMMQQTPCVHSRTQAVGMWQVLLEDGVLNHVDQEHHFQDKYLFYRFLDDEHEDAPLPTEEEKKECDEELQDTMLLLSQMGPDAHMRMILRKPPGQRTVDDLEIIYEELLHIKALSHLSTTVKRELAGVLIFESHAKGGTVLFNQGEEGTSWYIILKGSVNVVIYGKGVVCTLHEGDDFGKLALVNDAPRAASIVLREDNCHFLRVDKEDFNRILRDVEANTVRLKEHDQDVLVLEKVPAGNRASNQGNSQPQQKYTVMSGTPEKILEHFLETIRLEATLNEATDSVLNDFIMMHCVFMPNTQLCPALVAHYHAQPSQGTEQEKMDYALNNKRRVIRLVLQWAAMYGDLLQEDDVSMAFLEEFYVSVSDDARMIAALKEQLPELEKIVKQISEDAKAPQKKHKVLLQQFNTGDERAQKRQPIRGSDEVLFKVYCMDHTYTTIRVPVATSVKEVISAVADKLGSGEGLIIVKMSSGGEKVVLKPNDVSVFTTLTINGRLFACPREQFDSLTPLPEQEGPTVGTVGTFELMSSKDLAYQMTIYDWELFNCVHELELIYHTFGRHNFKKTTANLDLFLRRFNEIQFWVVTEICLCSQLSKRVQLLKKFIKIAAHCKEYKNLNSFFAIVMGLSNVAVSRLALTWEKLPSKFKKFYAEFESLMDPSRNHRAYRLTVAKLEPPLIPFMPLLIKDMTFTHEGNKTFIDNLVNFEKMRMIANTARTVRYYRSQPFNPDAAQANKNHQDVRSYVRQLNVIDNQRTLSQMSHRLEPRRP

[6] = molecular target: Rap guanine nucleotide exchange factor 3 (Homo sapiens) (UniProt O95398); assay: Confirmatory qHTS for antagonist of cAMP-regulated guanine nucleotide exchange factor 3 (EPAC1) (AID 1645880); conditions: EPAC1 Rap1B-BODIPY-GDP exchange, fluorescence; series mostly up to 115 µM; note: nearly all actives have a fitted effect of over 55% in size
How it was run: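 Released BODIPY-GDP fluoresces less than Rap1-bound BODIPY-GDP; the signal is followed at 480/540 nm at 5-min intervals over 30 min, after 5 min at room temperature. Reactions contain 100 nM EPAC1, 250 nM RAP1B-BODIPY-GDP and 50 uM GDP; results are normalized to ATA and DMSO.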

C=CC[N+]1([C@H]2C[C@H]3[C@@H]4CC[C@H]5C[C@H](O)[C@@H](N6CCOCC6)C[C@]5(C)[C@H]4CC[C@]3(C)[C@H]2OC(C)=O)CCCC1
Potency [1]: inactive
Potency [2]: inactive

O=C(O)CCC(=O)c1ccc(-c2ccccc2)cc1
Potency [3]: inactive
Potency [1]: inactive
Potency [2]: inactive

C=CC[C@@H]1/C=C(\C)C[C@H](C)C[C@H](OC)[C@H]2O[C@@](O)(C(=O)C(=O)N3CCCC[C@H]3C(=O)O[C@H](/C(C)=C/[C@@H]3CC[C@@H](O)[C@H](OC)C3)[C@H](C)[C@@H](O)CC1=O)[C@H](C)C[C@@H]2OC
outcome [4]: inactive
outcome [5]: inactive

C[C@H](NCCc1ccc(O)cc1)[C@H](O)c1ccc(O)cc1
Potency [3]: inactive

CSc1nc2cc(Oc3cccc(Cl)c3Cl)c(Cl)cc2[nH]1
outcome [6]: inactive
outcome [4]: inactive
outcome [5]: inactive

CC[C@H](CC[C@@H](C)[C@H]1CC[C@H]2[C@@H]3CC=C4C[C@@H](O)CC[C@]4(C)[C@H]3CC[C@]12C)C(C)C
Potency [1]: inactive
Potency [2]: inactive

COc1cc(NCCCC(C)N)c2ncccc2c1 (stereo not drawn)
outcome [6]: inactive
outcome [4]: inactive
outcome [5]: inactive

CC(=O)Oc1cccc2c1C(=O)c1c(OC(C)=O)cc(C(=O)O)cc1C2=O
Potency [3]: inactive
Potency [1]: inactive
Potency [2]: inactive

CO[C@H]1C[C@@H]2CC[C@@H](C)[C@@](O)(O2)C(=O)C(=O)N2CCCC[C@H]2C(=O)O[C@H]([C@H](C)C[C@@H]2CC[C@@H](OC(=O)C(C)(CO)CO)[C@H](OC)C2)CC(=O)[C@H](C)/C=C(\C)[C@@H](O)[C@@H](OC)C(=O)[C@H](C)C[C@H](C)/C=C/C=C/C=C/1C
Potency [1]: 0.204 µM (active)
Potency [2]: 0.574 µM (active)

NC(=O)Oc1ccc(Cc2ccccc2)cc1
outcome [6]: inactive
outcome [4]: inactive
outcome [5]: inactive

CNC(=O)[C@H](Cc1c[nH]c2ccccc12)NC(=O)[C@@H](CC(=O)NO)CC(C)C
Potency [1]: inactive

CCOC(=O)[C@@H](N)CS
Potency [3]: 10.7 µM (active)

CN[C@@H]1[C@@H](O)[C@@H](O[C@@H]2[C@@H](O)[C@H](O[C@H]3O[C@H](CN)[C@@H](O)[C@H](O)[C@H]3O)[C@@H](N)C[C@H]2NC(=O)C(O)CN)OC[C@]1(C)O (stereo partly drawn)
Potency [1]: inactive

CC1CC(OC(=O)C(O)c2ccccc2)CC(C)(C)C1 (stereo not drawn)
outcome [6]: inactive
outcome [4]: inactive
outcome [5]: inactive

O=C(O)c1cc(N=Nc2ccc(O)c(C(=O)O)c2)ccc1O
Potency [3]: 10.7 µM (active)
outcome [4]: inactive
outcome [5]: inactive

COc1ccc([C@@H]2CC(=O)c3c(O)cc(O[C@@H]4O[C@H](CO[C@@H]5O[C@@H](C)[C@H](O)[C@@H](O)[C@H]5O)[C@@H](O)[C@H](O)[C@H]4O)cc3O2)cc1O
Potency [1]: inactive
Potency [2]: inactive

CC(=O)Nc1ccc(NC(=S)NC(=O)c2ccc(C(C)(C)C)cc2)cc1
Potency [1]: 1.83 µM (active)
Potency [2]: 3.25 µM (active)

Cc1cc(-c2ccc(N=Nc3c(S(=O)(=O)O)cc4cc(S(=O)(=O)O)cc(N)c4c3O)c(C)c2)ccc1N=Nc1c(S(=O)(=O)O)cc2cc(S(=O)(=O)O)cc(N)c2c1O
Potency [3]: 15.1 µM (active)
